# ATXN viability = cell viability loss in ATXN counter-screen. S2 cells (HEK-293 line with an ATXN2-luciferase reporter) viability, CellTiter-Fluor protease fluorescence, 24 h. AID 651635. 400,000 tested, 0.49% active. Potency, µM (titrated, usually from 56.7 µM), most hits filed as cytotoxic; further: potency means the concentration at half of the fitted maximal effect; nearly all actives have a fitted effect of over 40% in size
# ATXN2 expr inh = reduces ATXN2 reporter expression in HEK-293 cells | HEK-293 ATXN2-luciferase reporter, luminescence, 24 h | Potency, µM (top dose mostly 57 µM), without a hit: at the highest dose activity change, negative = inhibition, hits mostly inhibitors | 360,000 tested, 0.72% active; further: potency means the concentration at half of the fitted maximal effect; on the % scale 0 is the no-effect control and ±100 the full control effect; nearly all actives have a fitted effect of over 55% in size
#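 ATXN2-luciferase reporter cells (luciferase flanked by upstream and downstream ATXN2 gene portions) were treated 24 h at 37 °C with compounds at up to 57 uM. SteadyGlo luminescence gave expression; GF-AFC fluorescence gave viability.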
# HepG2 viability = counter-screen for TGF-b inhibitors: cytotoxicity in HepG2 cells | HepG2 CAGA-GFP viability, ATP luminescence, 18 h | Potency, µM (doses to about 46.1 µM), without a hit: top-dose activity change, negative = cytotoxicity, usual class: cytotoxic | 410,000 tested, 0.76% active | AID 588856; further: potency means the concentration at half of the fitted maximal effect
#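 HepG2 CAGA-GFP cells (1000/well, DMEM with 1% FBS) received compound, then TGF-beta at 500 pg/mL final, and were incubated 18 hours at 37 degrees C. Viability was read by CellTiter-Glo luminescence. Media-only wells were set as complete cell-killing and DMSO as no toxicity.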
# TGFb inhibitor = inhibitors of TGF-b signaling | HepG2 CAGA-GFP TGF-b/SMAD3 reporter, GFP fluorescence, 18 h; TGF-beta stimulated, 500 pg/mL final | Potency, µM (top dose mostly 46.1 µM), inactives show top-dose activity, negative = inhibition, hits mostly inhibitors | 410,000 tested, 1.2% active | AID 588855; further: potency means the concentration at half of the fitted maximal effect; on the % scale 0 is the no-effect control and ±100 the full control effect; nearly all actives have a fitted effect of over 65% in size
#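 Smad-responsive CAGA-GFP expression was quantified in HEPG2 cells exposed to compounds and 500 pg/mL final TGF-beta for 18 h at 37 degrees C; unstimulated wells defined full inhibition.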
# IL1B secr inh = inflammasome signaling inhibition, IL-1 beta readout; THP-1 LPS/ATP IL-1B secretion, AlphaLISA, 16 h; active compounds read low; 360,000 tested, 4.7% active; activity change, % at 57.5 µM; in the data active means activity change below about -50%; inconclusive means mostly about -30% to -49%; further: on the % scale 0 is the no-effect control and ±100 the full control effect
#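 Secreted IL-1B measured by AlphaLISA bead assay after 16 h compound exposure of THP-1 cells; compounds (final up to 57.5 uM) added 1 h before LPS (250 ng/mL) and ATP (1.25 mM) stimulation; lower signal means less secretion.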
# * marks the source's active call; other numbers are inactive results; i = inactive; ? = inconclusive; . = no result shown; ! = not active in a repeat. Rows were chosen to be rich in hits. Some 5.7% of all compounds tested hit in one or more screens of this group. Unless noted, the call rests on the fitted dose curve; in most records, active means well fitted curve in the direction sought with a large enough effect; inconclusive means small, poorly fitted or top-dose-only effect, or another doubt; inactive means no such curve, though single readings can be large; an effect the other way counts as inactive or inconclusive.
SMILES,ATXN viability,ATXN2 expr inh,HepG2 viability,TGFb inhibitor,IL1B secr inh
CC(=O)C12OC(C)(C)OC1CC1C3CCC4=CC(=O)C=CC4(C)C3(F)C(O)CC12C (centres undefined),i,-13.2%,-0.9%,11.1%,-56.9*
CCOC(=O)CSc1n[nH]c(-c2cccnc2)n1,i,2.0%,-34.9%,-5.0%,-81.2*
CC1CCc2c(sc3nc(CN4CCOCC4)nc(Sc4ccccc4)c23)C1 (centres undefined),i,2.4%,-2.1%,-11.1%,-20.1
CC(=O)c1cccc(NC(=O)c2ccc3c(c2)N(Cc2ccc(C)cc2)CCS3)c1,i,13.9%,0.2%,10.2%,.
Cc1cc(/C=C(\C#N)C(=O)NCc2ccco2)c(C)[nH]1,i,22.0%,5.9%,9.7%,-50.7*
O=C(CCN1CCN(C/C=C/c2ccccc2)CC1)Nc1ccccc1,i,5.6%,-4.1%,41.9%,-15.4
Cc1ccc(NC(=O)Cc2ccc(-n3c(C)nc4cccnc43)cc2)c(Cl)c1,.,.,-14.8%,?,.
COc1ccc(-c2nc(-c3ccccn3)nc(N3CCN(C)CC3)c2C#N)cc1,i,-15.5%,-15.8%,-13.3%,?
COc1cc(/C=C/c2ccnc3ccccc23)ccc1N(C)C,.,.,-31.3%,20.2%,.
COc1ccc(NC(=S)N(Cc2cccnc2)Cc2ccco2)cc1,i,-2.7%,0.1%,2.6%,20.2
CCOc1ccc(/C=C2\SC(=S)N(CCCC(=O)NCCCN3CCOCC3)C2=O)cc1,?,8.91µM*,-15.2%,?,-89.4*
Cc1ccc(SCCNC(=O)c2ccc(C)c(S(=O)(=O)Nc3ccccc3C)c2)cc1,?,?,-33.8%,?,-67.4*
O=C(OCc1ccccc1)/C(=C/c1cccc2ccccc12)NC(=O)c1ccccc1,i,-2.2%,-9.3%,2.7%,15.4
CC(=O)N1N=C(c2ccccc2)OC1c1ccc([N+](=O)[O-])s1 (centres undefined),i,-22.5%,-45.5%,?,-101.5*
CC(C)(C)OC(=O)CN(Cc1ccc(Cl)cc1)Cc1ccc([N+](=O)[O-])s1,.,-18.9%,.,.,.
COc1ccccc1C1CN(Cc2cccc(OCCO)c2)Cc2ccccc2O1 (centres undefined),i,.,.,.,.
CCN(CC(=O)NCC(=O)Nc1ccc(Br)cc1C)Cc1ccccc1,i,5.1%,0.3%,3.7%,-62.8*
CC(/C=C1\SC(=S)N(NC(=O)c2cccc(O)c2)C1=O)=C\c1ccccc1,?,2.0%,-71.5%,?,-100.8*
Cc1cc(=O)c2c(C)nn(-c3ccccc3)c2[nH]1,i,10.0%,5.62µM*,-5.5%,9.3
CCn1c(SCC(=O)c2cc(OC)ccc2OC)nnc1C(C)C,i,1.7%,11.4%,-3.2%,-88.3*
Cc1ccsc1CN(C)CC(=O)Nc1ccc([N+](=O)[O-])cc1Cl,i,-13.0%,-8.7%,0.7%,-78.9*
COc1ccccc1C(=O)NC(=S)/C=C1/N(C)c2ccccc2C1(C)C,?,0.0%,-3.3%,22.4µM*,?
O=[N+]([O-])c1ccc(O)c(/C=N/Nc2ccccc2Cl)c1,i,5.2%,-7.6%,-24.2%,-52.8*
O=C(O)c1ccccc1C(=O)Nc1cc(-c2ccccc2)[nH]n1,i,-10.7%,-9.8%,16.7%,0.2
CCC1=Nc2cc(C(=O)NCC3CCCO3)ccc2Sc2ccc(Cl)cc21 (centres undefined),?,-29.8%,-19.0%,?,114.0
SMILES,ATXN viability,ATXN2 expr inh,HepG2 viability,TGFb inhibitor,IL1B secr inh
COc1cc(CNC(=O)Nc2nc(C(N)c3ccccc3)cs2)cc(OC)c1OC (centres undefined),i,-2.8%,-19.3%,-19.3%,-20.5
COC(=O)CN1C(c2ccc(OC)cc2)=Nc2ccc(Cl)cc2C1c1ccccc1 (centres undefined),?,29.2%,-1.9%,15.5%,-83.6*
O=[N+]([O-])c1ccc(Sc2ccncn2)c([N+](=O)[O-])c1,.,.,10µM*,11.2µM*,-79.9*
Cc1cccc(NC2=C(NCCO)C(=O)c3ccccc3C2=O)c1,i,-21.0%,-19.2%,?,-56.8*
COc1ccccc1CCNC(=O)Cc1c(C)c2cc(Cl)c(O)cc2oc1=O,.,.,-4.1%,1.5%,.
CN(c1ccccc1)S(=O)(=O)c1cccc(NC(=O)c2cccc(C#N)c2)c1,i,?,-13.6%,-12.1%,?
CC(C)c1ccc(C(=O)Nc2cccnc2)cc1,i,6.0%,-29.1%,-8.6%,-4.3
Cc1cccc(C)c1NC(=O)CCCn1c(=O)c2cccn2c2ccccc21,.,.,-0.4%,-14.4%,.
Cc1nn(-c2ccccc2)c(-n2cccc2)c1C(=O)NCCCN1CCN(c2ccccc2F)CC1,i,-21.0%,-32.5%,?,.
CCCCN1CC[C@H]2C=CC[C@@H](C(=O)NC3CCCCC3)[C@H]2C1=O,.,.,23.0%,20.8%,.
CCCOc1ccc(CN2C(=O)C(=O)c3cccc(C)c32)cc1,.,.,-73.8%,15.8µM*,.
Nc1nc(CCl)nc(Nc2cccc3ccccc23)n1,?,.,12.6µM*,11.2µM*,-99.9*
CC(=O)c1sc2c(c1OC(=O)c1ccc(Cl)cc1)c(=O)n(-c1ccccc1)c(=S)n2-c1ccccc1,?,0.0%,5.3%,0.0%,5.9
CCOc1ccccc1CNC(=O)CCCn1c(=O)c2cccn2c2ccc(F)cc21,.,.,-9.1%,0.0%,.
COc1ccccc1CNCC(O)Cn1c2ccccc2c2ccccc21 (centres undefined),.,?,11.2µM*,?,-61.4*
COc1ccc(OC)c(NC(=O)Nc2nc(CN(C)C)cs2)c1,i,-3.5%,-0.3%,25.8%,-3.3
Cn1c(SCC2CCCO2)nnc1C1CCN(Cc2ccco2)CC1 (centres undefined),i,.,.,.,.
CCc1ccccc1NC(=O)c1ncoc1-c1ccco1,i,-4.1%,-4.9%,-19.5%,.
CCc1cc2cc(C)cc(C)c2nc1SCC(=O)N1CCN(C(=O)c2ccco2)CC1,?,-17.3%,1.5%,?,-54.2*
CN(C)c1ccc(-c2ccc(C3C4C=CCCC4(C)C(=O)N3Cc3ccccc3)c(F)c2)cc1 (centres undefined),.,.,-1.7%,-2.2%,.
O=C(COc1ccc(Cl)cc1)NCc1ccccc1,i,.,-48.1%,1.0%,-11.8
C=CCSc1nc(-c2ccc(OC)cc2)c(C#N)c(=O)n1CC=C,i,-7.9%,4.0%,?,-101.8*
CC1=C(C(=O)N2CCCCCC2)CC(CC(=O)NCc2cccc3ccccc23)C(=O)N1CCC1=CCCCC1 (centres undefined),?,-31.2%,.,.,-62.8*
CC(C)(CCc1ccccn1)C(=O)C(CCc1ccccn1)CCc1ccccn1,i,3.7%,0.8%,-12.0%,-55.3*
Cc1ccc(S(=O)(=O)N2CCN(c3nc(-c4cccs4)nc(C)c3C)CC2)cc1,.,.,-13.6%,0.8%,.
